The entries come from a sample that favours hits as a whole.
ERK EGF block: EGF-driven ERK pathway inhibition; HEK293-V1b, EGF-stimulated phospho-ERK AlphaScreen; Potency, µM (doses to about 11.5 µM), without a hit: at the top dose activity change, negative = inhibition, hits mostly inhibitors; 130,000 tested, 0.41% active;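 further: potency means the concentration at half of the fitted maximal effect; plate controls were stimulated vehicle wells for no effect and unstimulated vehicle basal for full effect; nearly all actives have a fitted effect of over 55% in size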
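Phospho-ERK1/2 measured by AlphaScreen (SureFire) after 5 min 25 nM EGF stimulation of V1b-expressing HEK293 cells preincubated 30 min at 37C with titrated compounds; data scaled to DMSO and EGF controls, Hill-fitted AC50.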
pERK EGF inh: confirmation of ERK pathway inhibitors under EGF stimulation; HEK293 EGF-stimulated ERK phosphorylation, AlphaScreen; Potency, µM (top dose mostly 57.5 µM), for inactives: at the highest dose activity change, negative = inhibition, hits mostly inhibitors; 60 tested, 60% active; shares compounds with ERK EGF block
cRaf kinase inh: blocks human c-Raf kinase activity; c-Raf kinase inhibition, homogeneous biochemical assay; 70 tested, under 10 active; shares compounds with ERK EGF block; activity change, negative = inhibition, % at 76.9 µM; AID 1728
Target sequence (P04049 whole entry, looked up): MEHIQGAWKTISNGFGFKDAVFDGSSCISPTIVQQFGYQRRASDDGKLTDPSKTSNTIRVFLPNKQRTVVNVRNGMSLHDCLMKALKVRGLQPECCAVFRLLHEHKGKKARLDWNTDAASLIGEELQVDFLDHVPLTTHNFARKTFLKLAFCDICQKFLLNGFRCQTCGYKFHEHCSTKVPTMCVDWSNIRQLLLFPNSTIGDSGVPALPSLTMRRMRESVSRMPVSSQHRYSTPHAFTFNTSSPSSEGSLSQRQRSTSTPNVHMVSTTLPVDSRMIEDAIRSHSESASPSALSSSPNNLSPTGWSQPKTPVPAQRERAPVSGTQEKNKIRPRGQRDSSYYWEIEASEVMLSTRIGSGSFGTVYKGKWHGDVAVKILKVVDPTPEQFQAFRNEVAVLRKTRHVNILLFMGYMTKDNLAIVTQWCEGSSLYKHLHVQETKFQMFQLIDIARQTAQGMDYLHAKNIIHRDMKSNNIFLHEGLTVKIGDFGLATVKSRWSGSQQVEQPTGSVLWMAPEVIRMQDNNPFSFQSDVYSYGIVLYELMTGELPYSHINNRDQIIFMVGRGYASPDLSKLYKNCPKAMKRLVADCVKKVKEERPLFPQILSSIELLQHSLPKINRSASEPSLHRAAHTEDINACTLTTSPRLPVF
MEK1 kinase inh: MEK1 (human) kinase inhibition. 70 tested, under 10 active. homogeneous MEK kinase activity assay, ERK pathway. Potency, µM (doses to about 76.9 µM), without a hit: top-dose activity change, negative = inhibition, most hits filed as inhibitors. shares compounds with ERK EGF block. AID 1732
Numbers without * were called inactive; ? = inconclusive; · = not tested or not shown; [ ] = another dose, or the depositor's remark. The call rests on the fitted dose curve; in most records, active means well fitted curve in the direction sought with a large enough effect; inconclusive means small, poorly fitted or top-dose-only effect, or another doubt; inactive means no such curve, though single readings can be large; an effect the other way counts as inactive or inconclusive.

SMILES	ERK EGF block	others
CC(C)(C)c1cc[n+](C2=C([O-])c3ccccc3C(=O)/C2=N\S(=O)(=O)c2cccs2)cc1	2%[57.5 µM]
COc1ccc(/C=N/Nc2nc(-c3cccc(S(=O)(=O)N4CCCC4)c3)cs2)cc1OC	-3%
Fc1cccc(Nc2ncnc3sc4c(c23)CCC4)c1	3.2µM*	pERK EGF inh=10µM*;cRaf kinase inh=?;MEK1 kinase inh=8%
CC1=NN(c2ccccc2)C(=O)C1=C(C)C	-4%
Cc1ccc(NC(=S)NC(=O)c2ccc(F)cc2)cc1S(=O)(=O)Nc1cccc(Cl)c1	-5%
Cc1nc(N2CCOCC2)c2nc(-c3ccccc3)n(CC(C)(C)CN(C)C)c2n1	1%
CCC1=C(OC(=O)N(CC)CC)N2C(=O)OC(=NCCOC)[C@]2(C)[C@H]2C1=CC[C@H]1C(=O)N(CC)C(=O)[C@H]12	2%
CCSc1ccc(C(=O)Nc2cccc(C)n2)cc1[N+](=O)[O-]	-7%
N#CC(C#N)=C1C=CC=CN1/C(=C\c1ccco1)C(=O)c1ccc(Cl)cc1	10µM*	pERK EGF inh=?;cRaf kinase inh=-15;MEK1 kinase inh=-19%
O=C(O)c1cccc(Nc2nc(-c3cccnc3)nc3ccccc23)c1	12%
COc1ccc(-c2n(CC(=O)OC3CC(C)CCC3C(C)C)c3ccccc3[n+]2C)cc1 (configuration not stated)	1.8µM*	pERK EGF inh=-13%;cRaf kinase inh=-12;MEK1 kinase inh=-7%
O=C(Oc1ccccc1)N1CCC2(CCCN(c3ncccn3)C2)CC1	-3%
COc1cc2ncnc(Nc3cccc(Cl)c3)c2cc1OC	0.25µM*	pERK EGF inh=0.2µM*;cRaf kinase inh=?;MEK1 kinase inh=-15%
C=Cc1c(C)/c2[n-]/c1=C\c1[n-]c(c(CC)c1C)/C=c1\[n-]c3c(c1C)C(=O)C(C(=O)[O-])C=3c1[n-]c(c(C)c1CCC(=O)[O-])\C=2.[Cu].[Na+].[Na+] (configuration not stated)	11%
COc1ccc(S(=O)(=O)N2CCOCC2)cc1Br	1%
O=C(c1cc2ccccc2[nH]1)N1CCOCC1	14%
Cc1noc(C)c1C(=O)N1CCC2(CC1)CN(c1ccccn1)C2	2%
C#C[C@]1(O)CC[C@H]2[C@H]3CCC4=Cc5oncc5C[C@]4(C)[C@@H]3CC[C@]21C	-5%
COc1ccc(-c2nc3cnc(N(C)C)nc3n(CCc3ccccc3)c2=O)cc1	?	pERK EGF inh=?;cRaf kinase inh=1;MEK1 kinase inh=-4%
COc1cccc([C@@H]2Oc3ccc(OC)cc3C(=O)[C@H]2OC(=O)NCCc2ccc(OC)c(OC)c2)c1	-4%
CCN(CC)CCC(=O)Nc1cccc2c1C(=O)c1ccccc1C2=O	5%[57.5 µM]
COCC(=O)C(C(=O)OC)[C@H](CCc1ccccc1)NC(=O)OC (some centres not stated)	-12%
CCC1=C(OC(=O)N(CC)CC)N2C(=O)OC(=NCCOC)[C@]2(C)[C@H]2C1=CC[C@H]1C(=O)NC(=O)[C@H]12	1%
O=C(c1cccc(F)c1)N1CCC[C@@]2(CCN(Cc3nccs3)C2)C1	6%
OCCC1CN(Cc2cccn2-c2cccnc2)CCN1C1CCCCC1 (configuration not stated)	3%
SMILES	ERK EGF block	others
CN(C)Cc1ccccc1-c1nc(NCc2ccccc2)c2ccccc2n1	17%
COc1cc2ncnc(Nc3ccc(F)c(Cl)c3)c2cc1OCCCN1CCOCC1	·	cRaf kinase inh=-23;MEK1 kinase inh=4%
Cc1[nH]n(-c2ccc([N+](=O)[O-])cc2)c(=O)c1/C=N/N1CCOCC1	8%
O=C(NCc1ccco1)Nc1cccc([N+](=O)[O-])c1	3%[57.5 µM]
CN1CCN(c2ccc(NC(=O)COc3ccccc3[N+](=O)[O-])cc2)CC1	-6%
O=[N+]([O-])c1ccccc1N/N=C/c1ccc2c(c1)OCO2	?	pERK EGF inh=?;cRaf kinase inh=-10;MEK1 kinase inh=-1%
CCOc1ccc(-n2nc3c(=O)n(CCN4CCCCC4)nc(C)c3c2C)cc1	-5%
Cc1nc(N=Nc2cc(S(=O)(=O)O)ccc2S(=O)(=O)O)c(COP(=O)(O)O)c(C=O)c1O	-13%
Nc1ccc(SC(F)(F)F)cc1	19%
Cc1ccc(N2CCN(/N=C/c3ccccc3[N+](=O)[O-])CC2)cc1	-4%
COC(=O)CNC(c1ccccc1Cl)c1cc(Br)ccc1NS(=O)(=O)c1ccc(C)cc1 (configuration not stated)	3%
Cc1cc(C)cc(-c2cc3c(c(-c4c(O)c(-c5cc(C)cc(C)c5)cc5c4CCCC5)c2O)CCCC3)c1	-6%
N#Cc1cccc(NC(=O)N2CCCC3(CCN(C(=O)c4cnccn4)CC3)C2)c1	3%
O=C(NC(=S)Nc1ccccc1N1CCN(C(=O)c2ccccc2)CC1)c1cccs1	6%[57.5 µM]
CCN(CC)CCC[C@H](C)Nc1c2ccc(Cl)cc2nc2ccc(OC)cc12	-4%[25.7 µM]
C=C[C@]1(C)CC(=O)[C@@]2(O)[C@@]3(C)C(O)CCC(C)(C)C3C(O)C(OC(C)=O)[C@@]2(C)O1 (some centres not stated)	?	pERK EGF inh=-16%;cRaf kinase inh=-4;MEK1 kinase inh=-19%
